# Assay outcomes from PubChem.
# GCN5L2 inh: inhibitors of human GCN5L2 histone acetyltransferase. Q92830. GCN5L2 HAT assay, ThioGlo1 CoA-SH fluorescence. Potency, µM (doses to about 58.9 µM), most hits filed as inhibitors. hit rate 0.21% among 390,000. AID 504327
#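 qHTS, 1536-well. 20nM enzyme, pH 7.5 HEPES/EDTA/Tween-20 buffer; 15 min compound preinc., RT. Start: 75uM H3(1-25), 70uM AcCoA, 50uM ThioGlo1. Read Ex340/Em540 at t=0 (autofluorescence flag) and t=20 min.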
# WRN inhibitor: WRN helicase (human) inhibition | hit rate 0.46% among 360,000 | Potency, µM (titrated, usually from 114 µM), usual class: inhibitors | WRN helicase unwinding, fluorescent forked duplex, kinetic | AID 651768; further: nearly all actives have a fitted effect of over 55% in size
#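 Kinetic fluorescence helicase assay: unwinding of a quenched forked DNA duplex (100 nM final) with 2 mM ATP final raises red fluorescence (525/598 nm). Compounds sat 15 min at room temperature with 20 nM WRN beforehand.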
# RECQ1 inh-1: RECQ1 (human) helicase inhibition; P46063; AID 2549; Potency, µM (series often up to 57.3 µM), hits mostly inhibitors; hit rate 0.54% among 240,000; RECQ1 DNA unwinding, red fluorescence kinetic read; further: nearly all actives have a fitted effect of over 30% in size
#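 50 nM RECQ1T1 preincubated 15 min with compound in Tris pH 8.0 buffer with MgCl2, DTT, Tween-20 and 2.5 ug/ml poly(dI-dC); started with 200 nM TAMRA/BHQ-2 forked duplex and 2 mM ATP. Unwinding read as fluorescence (525/598 nm), two reads 2 h apart.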
# ERG Ets-DNA blk: inhibitors of human ERG Ets domain-DNA interaction | P11308 | fluorescence polarization, His-ERG Ets domain / labelled DNA | Potency, µM (titrated, usually from 76.9 µM), hits mostly inhibitors | hit rate 0.028% among 370,000 | AID 624246; active means well fitted inhibition curve with a large enough effect in the polarisation, with a control signal flat; inconclusive means small, poorly fitted or top-dose-only effect, or effect the other way, or a change in a side signal; inactive means no such curve, though single readings can be large or run the other way; the % refers to the polarisation;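 further: polarization taken with two DNA probes labelled with fluorescein and Texas red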
# Target sequence (P11308 whole entry, looked up, the tested form may be a part): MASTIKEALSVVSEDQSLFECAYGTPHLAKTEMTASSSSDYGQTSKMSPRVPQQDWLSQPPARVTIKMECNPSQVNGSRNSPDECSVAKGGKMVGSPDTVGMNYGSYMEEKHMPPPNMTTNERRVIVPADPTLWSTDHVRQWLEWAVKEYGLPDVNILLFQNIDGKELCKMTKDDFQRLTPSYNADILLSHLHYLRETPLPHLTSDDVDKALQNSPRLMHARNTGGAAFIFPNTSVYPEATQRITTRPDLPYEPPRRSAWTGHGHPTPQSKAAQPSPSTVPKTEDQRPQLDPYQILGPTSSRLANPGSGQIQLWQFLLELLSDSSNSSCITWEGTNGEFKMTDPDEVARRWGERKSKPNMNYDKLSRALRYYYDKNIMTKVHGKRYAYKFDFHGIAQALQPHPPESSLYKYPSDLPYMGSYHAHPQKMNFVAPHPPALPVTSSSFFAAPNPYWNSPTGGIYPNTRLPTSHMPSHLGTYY
#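 His-tagged ERG Ets domain (1 uM in the protein solution; 300mM KCl, 50mM Tris-HCl, 1mM EDTA, 1mM DTT, pH 7.5) received compound, then a probe mix of 5 nM fluorescein-DNA and 100nM Texas-615-DNA. Fluorescence polarization was read for both dyes.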
# APE1 inh-1: inhibitors of human APE1 endonuclease | P27695 | recombinant APE1, TAMRA/BHQ-2 abasic DNA cleavage fluorescence | Potency, µM (titrated, usually from 65.8 µM), actives largely listed as inhibitors | hit rate 0.35% among 350,000 | AID 2517; further: nearly all actives have a fitted effect of over 55% in size
#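 Activity was derived from the fluorescence gain between first and third kinetic reads (60 s intervals, ex 525/em 598 nm) after 50 nM THF-abasic TAMRA/BHQ-2 duplex was added to 0.75 nM APE1 preincubated 15 min with compound.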
# BLM inh: blocks DNA unwinding by human BLM helicase | P54132 | recombinant BLM DNA unwinding, fluorescence dequenching | Potency, µM (series often up to 56.1 µM), usual class: inhibitors | hit rate 0.2% among 350,000 | AID 2528; further: nearly all actives have a fitted effect of over 35% in size
# DNA dye displace: displaces fluorescent dye from DNA, flagging APE1 artifacts. shares compounds with APE1 inh-1. DNA fluorescent dye displacement counterscreen, fluorescence. Potency, µM (top dose mostly 28.5 µM), most hits filed as inhibitors. hit rate 7% among 480;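 further: loss of thiazole orange fluorescence as the dye is displaced from duplex DNA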
# Endo IV inh: blocks E. coli endonuclease IV DNA cleavage; shares compounds with APE1 inh-1; E. coli Endo IV, fluorogenic AP-site DNA cleavage; Potency, µM (titrated, usually from 27.1 µM), hits mostly inhibitors; hit rate 4% among 560; AID 2565
# APE1 inh-2: confirmation of inhibitors of human APE1 endonuclease; shares compounds with APE1 inh-1; purified APE1, fluorogenic abasic-site DNA cleavage; Potency, µM (titrated, usually from 57.1 µM), actives largely listed as inhibitors; hit rate 44% among 750; further: nearly all actives have a fitted effect of over 30% in size
# APE1 FP: displaces DNA from human APE1 in FP assay | shares compounds with APE1 inh-1 | APE1 binding to TAMRA-labelled double-stranded DNA, fluorescence polarization displacement | Potency, µM (titrated, usually from 28.5 µM), most hits filed as inhibitors | hit rate 7% among 480
# RECQ1 conf: confirmation of human RECQ1 helicase inhibitors. shares compounds with RECQ1 inh-1. RECQ1 helicase DNA unwinding, fluorescence. Potency, µM (highest dose often 229 µM), actives largely listed as inhibitors. hit rate 28% among 610. AID 2708; further: nearly all actives have a fitted effect of over 45% in size
# ADP FP counter: ADP displacement flagged in RECQ1 inhibitor counter-screen; shares compounds with RECQ1 inh-1; ADP fluorescence polarization displacement counterscreen; Potency, µM (highest dose often 228 µM), actives largely listed as inhibitors; hit rate 27% among 530; AID 2711; further: nearly all actives have a fitted effect of over 45% in size
# RECQ1 inh-2: RECQ1 helicase inhibition confirmed, round 2; Potency, µM (top dose mostly 119 µM), most hits filed as inhibitors; recombinant RECQ1 DNA unwinding, red fluorescence; shares compounds with RECQ1 inh-1; hit rate 15% among 1,100; further: nearly all actives have a fitted effect of over 50% in size
# A number is an active result; – = inactive; ? = inconclusive; · = no result given. Hits are enriched below; roughly 0.88% of the tested compounds scored in any of these assays. Unless noted, the call rests on the fitted dose curve; in most records, active means well fitted curve in the direction sought with a large enough effect; inconclusive means small, poorly fitted or top-dose-only effect, or another doubt; inactive means no such curve, though single readings can be large; an effect the other way counts as inactive or inconclusive.
SMILES,GCN5L2 inh,WRN inhibitor,RECQ1 inh-1,ERG Ets-DNA blk,APE1 inh-1,BLM inh,DNA dye displace,Endo IV inh,APE1 inh-2,APE1 FP,RECQ1 conf,ADP FP counter,RECQ1 inh-2
CCC1(CC)NC(=O)N(CC(=O)Nc2sc3c(c2C(N)=O)CCC3)C1=O,–,?,22µM,–,18µM,–,–,?,?,?,45µM,?,?
CC1=NN(c2ccc(Cl)c(C(=O)O)c2)C(=O)/C1=C\c1ccc(-c2ccc(C(=O)O)cc2)o1,?,?,?,–,25µM,–,?,–,13µM,–,·,·,?
COc1ccc(CN2CCc3c(c(=O)n4ncc(C(=O)N5CCN(c6ccccc6F)CC5)c4n3C)C2)cc1,–,·,·,–,·,–,·,·,·,·,·,·,·
CC1=NN(c2ccccc2)C(=O)/C1=C/c1ccc(-c2ccc(C)c(C(=O)O)c2)o1,·,?,·,–,·,·,·,·,·,·,·,·,·
COc1c(O)cc2c(=O)oc3c(OC)c(O)cc4c(=O)oc1c2c34,·,·,3.2µM,·,1.3µM,14µM,6.3µM,–,0.45µM,–,·,·,0.79µM
C=C1c2cccc(O)c2C(O)=C2C(=O)[C@@]3(O)C(O)=C(C(N)=O)C(=O)[C@@H](N(C)C)[C@@H]3[C@@H](O)[C@H]12,3.5µM,·,?,·,·,–,–,–,–,?,?,14µM,·
COCCCNc1c2c3c(cccc3[nH]c1=O)C(=O)c1ccccc1-2,?,28µM,25µM,7.1µM,?,–,·,13µM,?,4µM,·,·,56µM
Cc1ccc(NC(=O)CN2C(=O)S/C(=C/c3ccc(O)c([N+](=O)[O-])c3)C2=O)cc1C,?,79µM,?,–,?,25µM,·,·,?,·,·,·,22µM
COCC1=C2c3ccccc3[C@@H]3CNC(=O)C3(C(=O)OC)C[C@@H]2n2c(=O)n(-c3ccccc3)c(=O)n2C1 (some centres undefined),·,·,–,·,–,–,·,·,·,·,·,·,·
N=C1/C(=C\c2ccc(-c3cccc(C(=O)O)c3)o2)C(=O)N=C2SC=C(c3ccccc3)N12,–,40µM,?,–,40µM,–,·,·,40µM,·,·,·,?
O=C(O)c1ccc(CSc2nnc(-c3ccc([S+](=O)([O-])N4CCCC4)cc3)n2-c2ccccc2)cc1,·,·,·,·,–,·,·,·,·,·,·,·,·
CC(=O)[C@]1(O)Cc2c(O)c3c(c(O)c2[C@@H](O[C@H]2C[C@H](N)[C@H](O)[C@H](C)O2)C1)C(=O)c1c(O)cccc1C3=O,–,·,28µM,·,25µM,28µM,–,·,7.9µM,1.4µM,100µM,0.89µM,·
Cc1nnc(NC(=O)CCSCCC(=O)Nc2nnc(C)s2)s1,–,50µM,?,–,?,–,·,·,40µM,·,·,·,16µM
CCOC(=O)C1CCc2sc(N)c(C#N)c21 (centres undefined),–,–,25µM,·,?,–,–,–,–,?,–,–,·
